# Bioassay records (PubChem)
# A selection: hits, their analogues and other compounds. The true share with any hit is near 2.7%.
# KDM5B inh: blocks human KDM5B histone demethylase activity. 2.6% of 220,000 active. Q9UGL1. KDM5B demethylase, FDH-coupled NADH fluorescence (FDH is formaldehyde dehydrogenase). AID 1347165. Potency, µM (titrated, usually from 57.7 µM), hits mostly inhibitors; active means well fitted inhibition curve with a large enough effect; inconclusive means small, poorly fitted or top-dose-only effect; inactive means no such curve, though single readings can be large or run the other way; further: potency means the concentration at half of the fitted maximal effect; 0% is about no effect; nearly all actives have a fitted effect of over 70% in size
#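 Compound dilutions met 200 nM (final) KDM5BΔAP for 10 min at room temperature before substrate addition. The substrate mix held 12.5 µM H3K4me3 with cofactors 25 µM α-ketoglutarate and 50 µM Fe²⁺. NADH signal gain over 30 min defined activity.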
# IP6K1 inhibitor: blocks human inositol hexakisphosphate kinase 1 | Q92551 | IP6K1 kinase, ADP-Glo luminescence, 2 h; active compounds read low | activity change, % (series mostly up to about 58 µM) | 0.81% of 140,000 active | AID 1645851; in the data active means activity change below about -25%; further: on the % scale 0 is the no-effect control and ±100 the full control effect
#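 ADP-Glo luminescence measures ADP made by human IP6K1 during a 2 h RT reaction with ATP/IP6 (mix at 1.3 mM/130 uM); top library doses 57.5 and 19.1 uM final.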
# Starred values were filed as active, the others as inactive; i = inactive; ? = inconclusive; . = not tested or not shown.
SMILES,KDM5B inh,IP6K1 inhibitor
COCC1CN(C)CC12CCN(Cc1ccc(F)c(Cl)c1)CC2 (stereo unspecified),28.2µM*,23.0
COc1ccc(Nc2ncnc3sc4c(c23)CCCC4)cc1,?,-17.6
COc1ccc(CN[C@H]2[C@H](O)[C@H](O)C[C@@H]2c2ccc(C(F)(F)F)nc2)cc1,i,7.1
COc1cccc(CCC(=O)NCc2nnc3c(-c4nc(C)no4)cccn23)c1,?,4.5
Cc1ccc(-c2ccc3nnc(CNC(=O)Cc4cccc(Cl)c4)n3n2)cc1,?,3.4
COc1ccccc1-c1cccc(CN2CCC(NC(=O)NC3CCCC3)CC2)c1,.,-2.5
CCOCCCNCc1c(F)cccc1Cl,i,.
Cc1cc2cc(-c3c(C)noc3C)nc(N3CCN(C)C(=O)C3)c2o1,i,-11.2
CN(C)C[C@@H]1CN(Cc2ccccc2)C[C@H]1NC(=O)c1cnco1,i,-3.7
Cc1noc(C)c1-c1cc(-c2cnn(C)c2)cn2cncc12,39.8µM*,-13.4
Cc1noc(C)c1-c1cc(-c2cccc(CO)c2)cn2cncc12,35.5µM*,-13.7
N#Cc1ccnc(N2CCN(C(=O)Nc3ccc(F)cc3)CC2)c1,i,.
CCC(Sc1ccc(Cl)cc1)C(=O)O (stereo unspecified),i,.
CCC(COC)NC(=O)c1c(C)noc1-c1cc(OC)c(OC)c(OC)c1 (stereo unspecified),28.2µM*,13.6
Cc1nn(-c2ccccc2)c2c1C(C1CC1)N(C1CN(C(=O)c3ccc(Cl)cc3)C1)C2=O (stereo unspecified),.,2.1
COc1cncc(-c2nc(-c3c(C)noc3C)cc3c2cc(C)n3CCN(C)C)c1,39.8µM*,-17.5
Cn1ncc(CN2CCCC23CCN(c2ccc(C(F)(F)F)cn2)CC3)c1C1CC1,22.4µM*,9.4
CNC(=O)c1cc(C2CC2)nc2c1c(C1CCCN(C(=O)Nc3ccccc3)C1)nn2C (stereo unspecified),.,-2.0
O=c1oc2ccccc2cc1S(=O)(=O)N1CCc2ccccc2C1,i,.
O=C(NC1CCN(c2nccc(Nc3ccccc3F)n2)CC1)c1ccc(C(F)(F)F)cc1,.,1.4
O=C(COc1ccc(F)c(Cl)c1)N[C@H]1C[C@@H]2OCC[C@H]12,i,2.9
COc1ccc(-c2cc(C(=O)N3CCC(c4ccccc4)CC3)c3cnn(C)c3n2)cc1,.,-8.2
O=C(NC1CCN(c2cc(-c3cccs3)[nH]n2)C1)c1cccc(OC(F)(F)F)c1 (stereo unspecified),5.01µM*,3.9
CSc1ccc(-c2cccc(C(=O)NCC(=O)NCCc3ccc(Cl)cc3)c2)cc1,.,-5.4
Cc1cccc(CNc2ncncc2-c2nc(-c3ccccc3)no2)c1,?,-1.2
SMILES,KDM5B inh,IP6K1 inhibitor
CNC(=O)c1cc(C2CC2)nc2c1c(C1CCN(C(=O)c3ccc4c(c3)OCO4)CC1)nn2C,.,-10.0
COc1ccc(-c2ccc3nnc(CNC(=O)c4ccc(OC)cc4C)n3n2)cc1,28.2µM*,13.1
CCN(C)C(=O)C(C)N1CCc2onc(-c3ccc(-c4ccccc4)cc3)c2C1 (stereo unspecified),25.1µM*,36.4
COc1ccc(C(=O)N2C[C@@H](CO)[C@@H]3Oc4ccc(Cl)cc4[C@@H]32)cc1,.,22.9
CN(C)CCOCC1(C)COc2ccc(C(=O)NCc3ccc(F)cc3)cc2N1 (stereo unspecified),39.8µM*,-11.1
COc1cccc(C(N)=O)c1OCc1cccc(COc2c(OC)cccc2C(N)=O)c1,i,.
COC(=O)c1ccc(/C=C2\CCc3cc(OC)ccc3C2=O)cc1,i,.
Cc1nc2c(c(-c3ccc(O)cc3)n1)CN(Cc1cccc3ccccc13)CCC2,i,-2.7
Cc1cn2nc(C(=O)NCc3ccc(C(F)(F)F)cc3)cc2c(N2CCSCC2)n1,28.2µM*,0.0
Cc1cccc(NC(=O)Cn2ccn3nc(-c4ccccc4)c(CO)c3c2=O)c1,?,6.2
COc1ccc(CNC(=O)N2CCc3c(nc(-c4ccc(OC)cc4)[nH]c3=O)C2)cc1,i,8.8
CCCc1noc(-c2ccn3c(CNC(=O)Cc4cccc(F)c4)nnc3c2)n1,7.08µM*,11.3
CC(C)CCNC(=O)NC(=O)CSc1nc2ccccc2c(=O)n1C1CC1,i,.
CCc1noc(-c2cccn3c(CNC(=O)c4ccc(F)cc4Cl)nnc23)n1,?,1.6
CCOc1cccc(CNc2ncncc2-c2nc(-c3ccccc3)no2)c1,?,-6.3
COCCNc1ncc(-c2ccnc(C)c2)c2c1OCC2,?,-11.0
C=CCOc1c(OC)ccc2c1CN(CC=C)C(=O)CCN2CC(O)COc1ccc(OC)cc1 (stereo unspecified),.,10.6
Cc1ccc(-c2cc3c(ccn3Cc3cccnc3)c(C3=CCOCC3)n2)cn1,35.5µM*,-8.7
COc1ccccc1CC(=O)NCc1nnc2ccc(-c3ccc(C)cc3)nn12,?,-3.1
O=C(NC1CCN(C(=O)c2ccc(-c3cncnc3)cc2)CC1)c1ccc(C(F)(F)F)cc1,.,-2.2
CC(C)NC(=O)c1ccccc1OCC1CCCN(Cc2ccc(F)cc2)C1 (stereo unspecified),i,1.6
Cc1nn(-c2ccccc2)c2c1C(C1CC1)N(C1CCN([S+](=O)([O-])c3cccs3)C1)C2=O (stereo unspecified),.,-2.0
OC[C@@H]1O[C@H](CN(Cc2cccc(Cl)c2)Cc2cccc(Cl)c2)[C@H](N2CCN(c3ccccn3)CC2)[C@@H]1O,25.1µM*,18.2
COc1cccc(-c2c(C(=O)Nc3cccc(Cl)c3)nc3sccn23)c1,.,-10.4
CN1Cc2cccn2CC1CNC(=O)c1cccc(F)c1 (stereo unspecified),25.1µM*,16.2
SMILES,KDM5B inh,IP6K1 inhibitor
CCC(C)NC(=O)c1cc(-c2ccccc2C(F)(F)F)nc2c1cnn2C (stereo unspecified),.,-2.8
COC(=O)CNC(=O)c1cc(-c2ccc(Cl)cc2Cl)c2nncn2n1,44.7µM*,6.4
O=C(COC(=O)c1ccc(S(=O)(=O)N2CCCC2)cc1)Nc1ccc(Cl)cn1,i,.
CCOc1ccc(CN2CCCC2c2cccc(C)c2)cc1 (stereo unspecified),i,.
CC(NC(=O)CN1CSCC1=O)c1cccc(Cl)c1 (stereo unspecified),i,.
CCOc1ccc(CC(=O)NCc2nnc3ccc(-c4ccccc4)nn23)cc1,i,3.4
COc1ccc(C2(C(=O)N3CCC4(CC3)CC(N3CCOCC3)CCO4)CC2)cc1 (stereo unspecified),i,7.0
Cc1ccc(/C=C/c2nc3ccccc3n2S(=O)(=O)c2cccc(Cl)c2)cc1,?,-51.3*
CCc1[nH]c2c(CNC(=O)C(C)O)cc(C)cc2c1C (stereo unspecified),31.6µM*,-1.3
COCC(=O)NC1CCN(Cc2ccc(-c3cc(F)ccc3OC)cc2)C1 (stereo unspecified),.,5.9
CN(C)C(=O)CNC(=O)c1nn(C)c(=O)c2ccccc12,i,.
CCCc1noc(-c2ccn3c(CNC(=O)Cc4cccc(OC)c4)nnc3c2)n1,?,8.9
CCN1CCN(C(=O)c2nc3sccn3c2-c2ccc(C(F)(F)F)cc2)CC1,.,7.6
COCCn1ccc2c(C3=CCOCC3)nc(-c3cccc4[nH]ccc34)cc21,35.5µM*,5.4
COc1ccc(-c2cc(C(=O)NC3CCNCC3)c3c(C)nn(-c4ccccc4)c3n2)cc1,79.4µM*,1.3
CC(C)Oc1ccc(CNC(=O)c2ccc(Cn3ccn4nc5c(c4c3=O)CCCC5)cc2)cc1,25.1µM*,4.0
